# Beta apoptosis: inhibitors of cytokine-induced beta cell apoptosis, primary screen, luminescence; protection from apoptosis, % (concentration not given with the values); actives 0.8% (n = 300,000); INS-1E cytokine-induced death, ATP luminescence, 48 h; percent of positive-control rescue, neutral wells zero;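 active = Every replicate reaches about 75%, or at least half do and their mean reaches it too, limit read from the data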;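 note: 0% = cytokine-treated negative control wells and 100% = positive control rescue; higher means more ATP so stronger rescue from cytokine killing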
# Gli-Sufu block: Gli-Sufu pathway antagonists, primary screen, luciferase luminescence, Sufu-KO-LIGHT cells, uHTS. Sufu-KO-LIGHT fibroblasts, Gli luciferase reporter luminescence. inhibition, % at 5 µM. actives 0.74% (n = 340,000). AID 588413, 2011;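 active = inhibition above about 55%, limit read from the data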;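 note: 0% = DMSO-treated cells and 100% = wells with medium but no cells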
# 697 NFkB inh: inhibitors of PMA/ionomycin-induced NF-kB reporter, 697 cells, primary screen, B-cell NF-kB inhibitor project, cell-based, luminescence, uHTS; 697 B-cell NF-kB luciferase reporter, 16 h; actives 0.33% (n = 330,000); inhibition, % at 4 µM; in the data active = inhibition above about 35%
# CSC inhib: cancer stem cell viability inhibitors, primary screen, luminescence. cancer stem cell-like cells viability. inhibition, % at 7.5 µM. actives 1.1% (n = 300,000). AID 2717, 2010; in the data active = inhibition above about 75%; tested in HMLE shEcad cells
# Jurkat NFkB inh: inhibitors of induced NF-kB luciferase reporter, primary screen, TCR NF-kB activation inhibitor project, cell-based, luminescence, uHTS; actives 0.53% (n = 330,000); inhibition, % at 4 µM; Jurkat, PMA/ionomycin-induced NF-kB luciferase reporter; in the data active = inhibition above about 50%
# Mdm2-MdmX inh: inhibitors of human Mdm2-MdmX association, primary screen, cell-based, luminescence, split luciferase, SaOS-2, uHTS. actives 3% (n = 330,000). inhibition, % at 8 µM. SaOS-2 split-luciferase Mdm2/MdmX complementation;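 active = inhibition of at least 50% at 8 µM in the primary screen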
# Target sequence (O15151 whole entry, looked up): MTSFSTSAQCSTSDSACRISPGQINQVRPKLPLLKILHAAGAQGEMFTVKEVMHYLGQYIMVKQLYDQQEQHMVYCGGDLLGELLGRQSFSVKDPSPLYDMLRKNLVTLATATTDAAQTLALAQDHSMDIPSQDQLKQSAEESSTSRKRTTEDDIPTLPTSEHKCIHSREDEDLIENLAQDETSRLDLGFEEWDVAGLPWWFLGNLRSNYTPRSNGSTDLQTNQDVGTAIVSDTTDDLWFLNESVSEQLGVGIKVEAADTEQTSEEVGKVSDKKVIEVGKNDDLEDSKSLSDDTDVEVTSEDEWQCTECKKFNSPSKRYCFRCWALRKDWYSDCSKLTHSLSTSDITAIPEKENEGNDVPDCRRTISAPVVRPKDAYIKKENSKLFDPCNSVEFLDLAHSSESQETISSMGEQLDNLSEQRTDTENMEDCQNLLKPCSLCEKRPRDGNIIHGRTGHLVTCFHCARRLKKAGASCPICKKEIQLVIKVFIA
# Target sequence (Q00987 whole entry, looked up): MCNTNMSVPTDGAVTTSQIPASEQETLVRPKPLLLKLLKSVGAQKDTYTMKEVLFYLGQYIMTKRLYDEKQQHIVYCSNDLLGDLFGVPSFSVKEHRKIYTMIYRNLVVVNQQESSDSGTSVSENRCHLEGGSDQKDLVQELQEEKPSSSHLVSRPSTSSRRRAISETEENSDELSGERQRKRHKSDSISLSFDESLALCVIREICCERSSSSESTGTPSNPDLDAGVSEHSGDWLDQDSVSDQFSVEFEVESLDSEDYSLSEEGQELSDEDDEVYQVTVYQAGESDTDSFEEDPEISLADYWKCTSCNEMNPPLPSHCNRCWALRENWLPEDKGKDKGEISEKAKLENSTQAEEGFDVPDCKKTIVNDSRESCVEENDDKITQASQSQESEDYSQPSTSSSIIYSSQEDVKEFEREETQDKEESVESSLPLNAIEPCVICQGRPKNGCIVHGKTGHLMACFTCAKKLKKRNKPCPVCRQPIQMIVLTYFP
# Mdm2-MdmX conf: Mdm2-MdmX complex disruptors, retested hits, confirmation, luminescence, single concentration; actives 55% (n = 10,000); Mdm2-MdmX binding, luminescent assay; shares compounds with Mdm2-MdmX inh; AID 489028, 2010; inhibition, % at 8 µM; in the data active = inhibition above about 40%
# Full FLuc ctr: full-length luciferase signal inhibition, confirmation, counter-screen for Mdm2/MdmX interaction inhibitor project, cell-based, single concentration, SaOS-2; inhibition, % at 8 µM; shares compounds with Mdm2-MdmX inh; actives 77% (n = 6,200); SaOS-2 full-length luciferase counterscreen, luminescence; AID 504607, 2011;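 active = mean inhibition at 8 µM reaching about 37%, which flags the compound as non-specific, limit read from the data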;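 note: p53-null SaOS-2 cells with luciferase driven by a doxycycline-inducible promoter; compound on cells about two nights before reading with doxycycline added after day one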
# * hit, by the source's call; u = inconclusive; x = no result shown. Hits are enriched below; roughly 4.5% of the tested compounds scored in any of these assays.
SMILES,Beta apoptosis,Gli-Sufu block,697 NFkB inh,CSC inhib,Jurkat NFkB inh,Mdm2-MdmX inh,Mdm2-MdmX conf,Full FLuc ctr
O=C(CCl)N1c2ccccc2SCC1c1ccccc1 (stereo not drawn),-10.5,-17.2,-3.1,-7.1,13.9,98.6*,53.6*,19.3
O=C(COC(=O)/C=C/c1ccccc1[N+](=O)[O-])NCC(F)(F)F,-1.4,1.0,-1.6,-14.8,0.7,8.2,x,x
O=C(Nc1nc2cc(Cl)ccc2s1)C1CCCN(S(=O)(=O)c2cccc3cccnc23)C1 (stereo not drawn),-6.6,-1.5,-24.6,38.2,-0.9,57.8*,6.7,x
CCOC(=O)c1c(NC(=O)CSc2nnc(-c3c[nH]c4ccccc34)n2C)sc2c1CCCC2,16.8,2.8,-23.1,11.6,14.2,60.9*,15.1,x
CN(C)CCNC(=O)/C(=C/c1ccc(-c2ccc(Cl)cc2Cl)o1)NC(=O)c1ccccc1,99.4*,7.3,14.9,110.0*,7.1,100.2*,99.9*,26.3
C/C=C/COC(=O)c1[nH]c2c(c1C)C(=O)CC(c1ccc(N(C)C)cc1)C2 (stereo not drawn),12.6,0.5,11.9,x,9.4,21.1,x,x
Cc1ccc(N2CC(O)(c3cccs3)[N+]3=C2CCCC3)cc1 (stereo not drawn),4.4,33.1,-0.7,31.1,2.7,1.7,x,x
CN(C(=S)Nc1ccc(SC(F)F)cc1)C(c1ccccc1)c1ccccc1,-6.7,0.5,10.6,u,8.3,56.2*,6.8,x
O=C(Nc1cc2nn(-c3ccccc3)nc2cc1Cl)c1ccco1,-1.1,-61.1,-152.4,-1.9,-114.8,19.0,x,x
CCCCC(CC)CN=C(N)NC(N)=NCCCCCCN=C(N)NC(N)=NCC(CC)CCCC (stereo not drawn),113.6*,67.2*,5.8,103.3*,39.5,99.0*,86.1*,15.4
O=C(CSc1nc2ccccc2s1)N/N=C/c1ccccc1C(=O)O,-7.4,-4.5,-85.0,3.6,-72.1,66.0*,81.8*,118.5*
Cc1[nH]nc2ncc(C(=O)c3ccccc3O)cc12,-25.1,-11.4,-4.1,-4.5,18.5,80.9*,80.9*,30.4
Cc1ccc2nc(NC(=O)C3CCCN(S(=O)(=O)c4cccc5nsnc45)C3)sc2c1 (stereo not drawn),12.6,-13.7,-17.1,x,-15.6,37.7,x,x
CCOc1ccc(C(=O)Nc2ccc3nc(N4CCN(CC)CC4)cc(C)c3c2)cc1,13.9,11.3,-16.2,44.9,-14.1,55.2*,37.7,59.5*
O=C(/C=C/c1ccc2ccccc2n1)N1CCN(S(=O)(=O)c2ccc(F)cc2)CC1,-6.0,3.6,9.8,23.5,4.4,61.0*,76.1*,35.1
CCOc1ccc(CCNC(=O)c2nnc(CS(=O)(=O)c3ccccc3)o2)cc1OCC,0.3,-5.1,5.7,-2.0,5.3,2.0,x,x
O=C(CC(c1ccccc1)c1ccccc1)Nc1ccc(Cl)cn1,16.8,13.3,-18.6,-8.7,30.5,58.8*,53.2*,61.1*
CCCN1CCN(C(=O)C2CCN(S(=O)(=O)c3c(C)noc3/C=C/c3ccc(C)cc3)CC2)CC1,12.4,16.9,3.1,-17.1,22.7,58.2*,15.2,x
CCOc1ccccc1N(CC(=O)NC(C)(C)C)C(=O)CCC(=O)Nc1nccs1,x,16.7,4.4,-15.0,-1.3,36.6,x,x
CC(Oc1ccc2c3c(c(=O)oc2c1)CCC3)C(=O)NCCCn1ccnc1 (stereo not drawn),2.6,-50.2,13.2,-5.0,2.0,-0.8,x,x
O=C(Nc1ccc(C(F)(F)F)cc1)c1ccccc1-n1cnnn1,9.8,5.1,16.3,x,15.7,-0.3,x,x
O=C(CCOc1ccccc1)Nc1ccnn1C1CCN(C(=O)CCC(F)(F)F)CC1,-4.0,-0.5,7.4,-2.1,-1.5,-17.1,x,x
O=[N+]([O-])c1ccc(Oc2cccc(F)c2)c2ccncc12,-6.1,8.2,13.9,-2.0,-3.4,58.0*,26.5,x
Cc1ccc(Cn2c(C(CO)Nc3nc(-c4ccc(Cl)c([N+](=O)[O-])c4)cs3)nc3ccccc32)cc1 (stereo not drawn),-3.6,-0.2,9.2,23.2,-0.9,64.5*,15.6,x
O=C(C[n+]1cc(-c2ccccc2)n2c1CCCCC2)c1ccc(Br)cc1,8.1,30.6,7.3,-2.3,9.7,34.9,x,x
SMILES,Beta apoptosis,Gli-Sufu block,697 NFkB inh,CSC inhib,Jurkat NFkB inh,Mdm2-MdmX inh,Mdm2-MdmX conf,Full FLuc ctr
CN(CCc1ccccc1)C(=O)c1cccc(NC(=O)Cc2cccc(NC(=O)C3CCN(C(=O)c4ccccc4)CC3)c2)c1,x,-2.9,x,x,x,x,x,x
Cc1nc(Nc2cnc(/C=C/c3cc(C(=O)Nc4cccc(C(F)(F)F)c4)ccc3C)cn2)cc(N2CCNCC2)n1,106.8*,-2.7,19.5,136.2*,8.9,89.8*,52.1*,49.5*
Cc1ccc(O)c(C(=O)c2cc(C#N)c(=O)n(-c3nccs3)c2)c1,-6.6,-2.6,5.5,60.8,5.4,54.5*,31.5,x
O=C(Cc1ccc(NC(=O)C2CCCN(C(=O)C3CC3)C2)cc1)Nc1ccc(C(=O)N2CCOCC2)cc1 (stereo not drawn),x,8.5,x,x,x,x,x,x
COc1ccccc1NS(=O)(=O)c1cccc(C(=O)NCC(c2cccs2)N2CCOCC2)c1 (stereo not drawn),5.9,4.5,11.2,-7.7,-8.0,-1.7,x,x
COc1ccc(-c2cc3c(=O)n(CC(=O)Nc4ccc(Cl)cc4)ncn3n2)cc1,0.1,-12.4,-5.4,-7.7,-2.8,11.4,x,x
CCCCn1c(=N)n(CC(=O)c2ccc(OC)cc2)c2ccccc21,7.3,x,-5.0,1.3,35.6,79.1*,44.0*,47.7*
O=C(CNc1ccccc1)N/N=C/c1ccc([N+](=O)[O-])cc1,-2.7,35.3,-10.1,-0.6,11.8,4.5,x,x
CC[C@]12c3[nH]c4ccccc4c3CCN1C(=O)C(CC(=O)NC/C=C(\C)CCC=C(C)C)C[C@@H]2C(=O)N1CCN(C(=O)c2ccco2)CC1 (stereo partly drawn),-10.6,8.7,2.6,18.4,11.2,54.2*,-1.6,x
CCCNc1nc2ccccc2n2c(C)nnc12,-10.1,18.9,33.5,-2.1,-21.3,58.3*,33.5,x
COc1ccc(OC)c(C=NNC(=O)c2ccccc2NS(=O)(=O)c2cccs2)c1,-3.3,1.4,17.8,-20.7,-5.3,5.7,x,x
O=C(Nc1ccc(Cl)cc1)c1cc2c(cc1O)[nH]c1ccccc12,38.7,2.9,-0.5,115.6*,2.0,97.3*,92.7*,58.5*
